Among all 5,500 compounds or so, about 2,000 (36%) were called active. Inconclusive results (about 18%) are left out. Cut-off read from the data, not from the text of the source: active = normalized growth mostly below about 0.91 (no sharp cut-off); inconclusive = no clear call, values can overlap the other calls; inactive = mostly above about 0.92. The list shows a part of the results.
Assay: chemical genetic growth profiling, strain panel (AID 1159580);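 note: tested at 20 µM; growth read once vehicle control cultures reached saturation at 30 °C; 1 = growth at the plate median or of vehicle wells; lower values mean less growth of the strain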
Conditions: S. cerevisiae deletion strains, growth OD

Measured: normalized growth

CC1(C)Oc2ccc3ccc(=O)oc3c2CC1O (centres undefined)
inactive: locus YAL013W, strain DEP1, stronger effect = lower value 0.994 | locus YAL021C, strain ccr4, stronger effect = lower value 1 | locus YAL026C, strain drs2, stronger effect = lower value 0.967 | locus YAL030W, strain snc1, stronger effect = lower value 0.972 | locus YBL061C, strain skt5, stronger effect = lower value 0.971 | locus YBR009C, strain hhf1, stronger effect = lower value 0.94 | locus YBR021W, strain FUR4, stronger effect = lower value 1.02 | locus YBR023C, strain chs3, stronger effect = lower value 0.984 | locus YBR171W, strain sec66, stronger effect = lower value 0.976 | locus YBR229C, strain ROT2, stronger effect = lower value 0.998 | locus YBR231C, strain swc5, stronger effect = lower value 0.976 | locus YBR279W, strain paf1, stronger effect = lower value 0.987 | locus YCL011C, strain gbp2, stronger effect = lower value 0.963 | locus YCL016C, strain dcc1, stronger effect = lower value 0.988 | locus YCL029C, strain bik1, stronger effect = lower value 1.01 | locus YCL061C, strain MRC1, stronger effect = lower value 0.989 | locus YCL069W, strain vba3, stronger effect = lower value 0.968 | locus YCR088W, strain abp1, stronger effect = lower value 0.986 | locus YDL005C, strain med2, stronger effect = lower value 0.975 | locus YDL035C, strain GPR1, stronger effect = lower value 0.991 | locus YDL040C, strain nat1, stronger effect = lower value 0.979 | locus YDL074C, strain BRE1, stronger effect = lower value 1.01 | locus YDL101C, strain DUN1, stronger effect = lower value 0.995 | locus YDL134C, strain PPH21, stronger effect = lower value 0.974 | locus YDL185W, strain tfp1, stronger effect = lower value 1.02 | locus YDL192W, strain arf1, stronger effect = lower value 1.02 | locus YDR001C, strain nth1, stronger effect = lower value 0.97 | locus YDR069C, strain doa4, stronger effect = lower value 0.957 | locus YDR101C, strain arx1, stronger effect = lower value 1.02 | locus YDR137W, strain rgp1, stronger effect = lower value 0.99 | locus YDR150W, strain NUM1, stronger effect = lower value 1.01 | locus YDR159W, strain sac3, stronger effect = lower value 0.922 | locus YDR162C, strain NBP2, stronger effect = lower value 0.978 | locus YDR195W, strain ref2 0.971 | locus YDR297W, strain sur2, stronger effect = lower value 0.971 | locus YDR318W, strain mcm21, stronger effect = lower value 0.977 | locus YDR334W, strain swr1, stronger effect = lower value 0.982 | locus YDR335W, strain msn5, stronger effect = lower value 0.993 | locus YDR388W, stronger effect = lower value 1 | locus YDR392W, strain spt3, stronger effect = lower value 0.91 | locus YDR502C, strain sam2, stronger effect = lower value 0.994 | locus YEL003W, strain gim4, stronger effect = lower value 0.977 | locus YEL037C, strain rad23, stronger effect = lower value 0.982 | locus YEL061C, strain CIN8 (second series), stronger effect = lower value 0.977 | locus YEL061C, strain CIN8, stronger effect = lower value 0.992 | locus YER015W, strain faa2, stronger effect = lower value 0.968 | locus YER016W, strain bim1, stronger effect = lower value 0.996 | locus YER110C, stronger effect = lower value 1.01 | locus YER111C, strain swi4, stronger effect = lower value 0.982 | locus YER155C, strain BEM2 (second series), stronger effect = lower value 0.956 | locus YER155C, strain BEM2, stronger effect = lower value 1.01 | locus YER167W, strain BCK2, stronger effect = lower value 0.978 | locus YFR010W, strain ubp6, stronger effect = lower value 0.972 | locus YGL078C, strain dbp3, stronger effect = lower value 0.999 | locus YGL086W, strain mad1, stronger effect = lower value 1.04 | locus YGL167C, strain pmr1, stronger effect = lower value 0.961 | locus YGL173C, strain kem1, stronger effect = lower value 0.975 | locus YGL227W, strain vid30, stronger effect = lower value 0.97 | locus YGL240W, strain doc1, stronger effect = lower value 0.97 | locus YGL248W, strain PDE1, stronger effect = lower value 0.998 | locus YGL253W, strain hxk2, stronger effect = lower value 1 | locus YGR078C, strain PAC10, stronger effect = lower value 0.999 | locus YGR135W, strain pre9, stronger effect = lower value 0.978 | locus YGR252W, strain gcn5, stronger effect = lower value 0.928 | locus YHR013C, strain ard1, stronger effect = lower value 0.943 | locus YHR027C, strain rpn1, stronger effect = lower value 0.973 | locus YHR030C, strain SLT2, stronger effect = lower value 1 | locus YHR079C, strain IRE1 (second series), stronger effect = lower value 1 | locus YHR094C, strain hxt1, stronger effect = lower value 1.02 | locus YHR129C, strain ARP1, stronger effect = lower value 1 | locus YHR142W, strain chs7, stronger effect = lower value 0.996 | locus YHR200W, strain rpn10, stronger effect = lower value 1.01 | locus YIL066C, strain RNR3, stronger effect = lower value 1 | locus YIL073C, strain SPO22, stronger effect = lower value 1.02 | locus YIL125W, strain kgd1, stronger effect = lower value 1.02 | locus YIR030C, strain dcg1, stronger effect = lower value 1.01 | locus YJL092W, strain hpr5, stronger effect = lower value 0.989 | locus YJL095W, strain BCK1 (second series), stronger effect = lower value 0.996 | locus YJL095W, strain BCK1, stronger effect = lower value 0.986 | locus YJL115W, strain asf1, stronger effect = lower value 0.984 | locus YJL129C, strain trk1, stronger effect = lower value 0.977 | locus YJL134W, strain LCB3, stronger effect = lower value 1 | locus YJL154C, strain vps35, stronger effect = lower value 0.978 | locus YJL164C, strain tpk1, stronger effect = lower value 1.01 | locus YJL166W, strain qcr8, stronger effect = lower value 0.989 | locus YJL168C, strain set2, stronger effect = lower value 1.01 | locus YJL187C, strain SWE1 (second series), stronger effect = lower value 1.01 | locus YJL187C, strain SWE1, stronger effect = lower value 0.976 | locus YJR043C, strain POL32, stronger effect = lower value 0.995 | locus YKL009W, strain mrt4, stronger effect = lower value 1.01 | locus YKL068W, stronger effect = lower value 0.998 | locus YKL085W, strain MDH1 (second series), stronger effect = lower value 1.01 | locus YKL085W, strain MDH1, stronger effect = lower value 1.01 | locus YKL160W, strain elf1, stronger effect = lower value 1.02 | locus YKR001C, strain vps1, stronger effect = lower value 1.03 | locus YKR026C, strain gcn3, stronger effect = lower value 0.957 | locus YKR091W, strain srl3, stronger effect = lower value 0.965 | locus YLL001W, strain dnm1, stronger effect = lower value 0.987 | locus YLL026W, stronger effect = lower value 0.977 | locus YLL041C, strain sdh2, stronger effect = lower value 0.989 | locus YLR027C, strain aat2, stronger effect = lower value 0.982 | locus YLR039C, strain RIC1, stronger effect = lower value 0.998 | locus YLR058C, strain SHM2, stronger effect = lower value 0.992 | locus YLR102C, strain apc9, stronger effect = lower value 1.01 | locus YLR221C, strain rsa3, stronger effect = lower value 0.994 | locus YLR258W, strain gsy2, stronger effect = lower value 0.971 | locus YLR262C, strain YPT6 (second series), stronger effect = lower value 0.989 | locus YLR262C, strain YPT6, stronger effect = lower value 0.956 | locus YLR268W, strain sec22, stronger effect = lower value 1.05 | locus YLR320W, strain mms22, stronger effect = lower value 0.998 | locus YLR330W, strain CHS5, stronger effect = lower value 1 | locus YLR342W, strain FKS1 (second series), stronger effect = lower value 1.02 | locus YLR342W, strain FKS1, stronger effect = lower value 0.973 | locus YLR357W, strain rsc2, stronger effect = lower value 0.961 | locus YLR370C, strain arc18, stronger effect = lower value 0.976 | locus YLR371W, strain rom2, stronger effect = lower value 1.01 | locus YLR384C, strain iki3, stronger effect = lower value 0.976 | locus YLR418C, strain cdc73, stronger effect = lower value 0.978 | locus YML016C, strain PPZ1, stronger effect = lower value 1 | locus YML032C, strain rad52, stronger effect = lower value 0.976 | locus YML120C, strain ndi1, stronger effect = lower value 0.988 | locus YML124C, strain tub3, stronger effect = lower value 0.994 | locus YMR058W, strain fet3, stronger effect = lower value 0.979 | locus YMR078C, strain ctf18, stronger effect = lower value 1.02 | locus YMR125W, strain sto1, stronger effect = lower value 0.935 | locus YMR129W, stronger effect = lower value 0.966 | locus YMR205C, strain PFK2, stronger effect = lower value 0.941 | locus YMR223W, strain ubp8, stronger effect = lower value 0.996 | locus YMR231W, strain pep5, stronger effect = lower value 0.977 | locus YMR307W, strain GAS1, stronger effect = lower value 1.04 | locus YNL067W, strain RPL9B, stronger effect = lower value 1 | locus YNL071W, strain lat1, stronger effect = lower value 0.988 | locus YNL209W, strain ssb2, stronger effect = lower value 0.965 | locus YNL233W, strain BNI4, stronger effect = lower value 1 | locus YNL248C, strain rpa49, stronger effect = lower value 1.02 | locus YNL250W, strain rad50, stronger effect = lower value 1.01 | locus YNL271C, strain bni1, stronger effect = lower value 1.01 | locus YNL298W, strain CLA4, stronger effect = lower value 1 | locus YNL307C, strain MCK1, stronger effect = lower value 1.02 | locus YNL322C, strain KRE1 (second series), stronger effect = lower value 0.967 | locus YNR049C, strain mso1, stronger effect = lower value 0.97 | locus YNR052C, strain pop2, stronger effect = lower value 1.02 | locus YOL006C, strain TOP1, stronger effect = lower value 1.02 | locus YOL012C, strain htz1 0.905 | locus YOL147C, strain pex11, stronger effect = lower value 1 | locus YOR001W, strain rrp6, stronger effect = lower value 1.02 | locus YOR061W, strain CKA2, stronger effect = lower value 1 | locus YOR069W, strain VPS5, stronger effect = lower value 1 | locus YOR070C, strain gyp1, stronger effect = lower value 0.987 | locus YOR080W, strain dia2, stronger effect = lower value 0.975 | locus YOR083W, strain WHI5, stronger effect = lower value 1.03 | locus YOR106W, strain vam3, stronger effect = lower value 0.995 | locus YOR136W, strain idh2, stronger effect = lower value 1.01 | locus YOR144C, strain elg1, stronger effect = lower value 1 | locus YOR184W, strain ser1, stronger effect = lower value 0.988 | locus YOR265W, strain rbl2, stronger effect = lower value 0.987 | locus YOR270C, strain vph1, stronger effect = lower value 1.02 | locus YOR290C, strain snf2, stronger effect = lower value 0.924 | locus YOR316C, strain cot1, stronger effect = lower value 1 | locus YPL051W, strain arl3, stronger effect = lower value 1.02 | locus YPL078C, strain atp4, stronger effect = lower value 1 | locus YPL106C, strain sse1, stronger effect = lower value 0.95 | locus YPL240C, strain hsp82, stronger effect = lower value 0.974 | locus YPL241C, strain CIN2, stronger effect = lower value 0.996 | locus YPR119W, strain clb2, stronger effect = lower value 0.997 | locus YPR141C, strain kar3, stronger effect = lower value 1.01 | locus YPR163C, strain tif3, stronger effect = lower value 1.01 | locus YPR167C, strain met16, stronger effect = lower value 1 | strain wtn01, stronger effect = lower value 1.05

Source: PubChem BioAssay AID1159580 (chemical genetic matrix, 2015)
